{"source": "PubChem BioAssay", "key": {"[1]": {"test_system": "PRMT1 (protein arginine N-methyltransferase 1)", "test": "small molecules binding arginine methyltransferase PRMT1 – biochemical, small-molecule microarray, 635 nm fluorescence, primary screen (AID 1088)", "settings": "higher = more signal"}, "[2]": {"test": "growth effects on S. cerevisiae YJM789 – YJM789 clinical isolate, OD600, 24 h, basal, primary screen (AID 1089);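 further: growth of clinical yeast isolate S. cerevisiae YJM 789 seeded 1000 cells per well; test concentration not given here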", "settings": "higher = more signal, called active from +8 up or from −8 down"}, "[3]": {"test": "S. pombe growth modifiers, basal conditions – strain 972, OD600, 24 h, no modulator, primary screen (AID 1090);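 further: basal condition with compound alone and no growth modifier present; test concentration not given here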", "settings": "S. pombe 972 growth, higher = more signal, called active from +8 up or from −8 down"}, "[4]": {"test": "budding yeast growth modifiers under rapamycin – strain BY4716, OD600, 96 h, primary screen (AID 1091); further: test concentration not given here", "settings": "S. cerevisiae BY4716 + rapamycin, higher = more signal, called active from +8 up or from −8 down"}, "[5]": {"biological_target": "Torsin-1A-interacting protein 2 (Homo sapiens) (UniProt Q8NFQ8)", "sequence (Q8NFQ8 whole entry, looked up)": "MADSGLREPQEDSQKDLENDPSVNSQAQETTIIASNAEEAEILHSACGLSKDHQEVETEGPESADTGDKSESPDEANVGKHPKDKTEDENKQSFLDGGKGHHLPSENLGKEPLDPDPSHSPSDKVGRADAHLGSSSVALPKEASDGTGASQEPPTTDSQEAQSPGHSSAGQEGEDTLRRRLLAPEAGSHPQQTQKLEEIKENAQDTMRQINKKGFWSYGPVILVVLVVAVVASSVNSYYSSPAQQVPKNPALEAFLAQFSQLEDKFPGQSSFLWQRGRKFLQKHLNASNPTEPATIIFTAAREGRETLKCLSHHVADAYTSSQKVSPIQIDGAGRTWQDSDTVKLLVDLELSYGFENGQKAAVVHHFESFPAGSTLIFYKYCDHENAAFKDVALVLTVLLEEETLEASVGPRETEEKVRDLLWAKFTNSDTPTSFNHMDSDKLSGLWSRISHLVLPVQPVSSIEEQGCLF", "test": "small molecules binding lysate-expressed LULL1 – cell lysate, human LULL1 lysate, 635/667 nm fluorescence, primary screen (AID 1092);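 further: probe is lysate of COS7 cells overexpressing human LULL1; score merges per-feature 667 nm fluorescence with signal-to-noise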", "settings": "small-molecule microarray, hLULL1 lysate binding, 635 nm fluorescence; higher = more signal"}, "[6]": {"test": "optical density change of DRC41 E. coli – strain DRC41, OD650, 24 h, E. coli filamentation project, primary screen (AID 1093);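 further: MC1000 strain lacking acrAB efflux and sulA so SOS filamentation is blocked; test concentration not given here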", "settings": "E. coli DRC41 growth, higher = more signal, called active from +8 up or from −8 down"}, "[7]": {"test": "probe aLefty2 binding to arrayed compounds – biochemical, biotinylated probe, 635/667 nm fluorescence, primary screen (AID 1094);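 further: score merges spot fluorescence near 667 nm with spot signal-to-noise ratio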", "settings": "small-molecule microarray, higher = more signal"}, "[8]": {"test_system": "Noggin (protein binding on small-molecule microarray)", "test": "small molecules binding Noggin protein – biochemical, 635/667 nm fluorescence, primary screen (AID 1095);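 further: score merges 667 nm feature fluorescence with signal to noise over triplicate slides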", "settings": "635 nm fluorescence, higher = more signal"}, "[9]": {"biological_target": "Neurogenic locus notch homolog protein 3 (Homo sapiens) (UniProt Q9UM47)", "sequence (Q9UM47 whole entry, looked up)": "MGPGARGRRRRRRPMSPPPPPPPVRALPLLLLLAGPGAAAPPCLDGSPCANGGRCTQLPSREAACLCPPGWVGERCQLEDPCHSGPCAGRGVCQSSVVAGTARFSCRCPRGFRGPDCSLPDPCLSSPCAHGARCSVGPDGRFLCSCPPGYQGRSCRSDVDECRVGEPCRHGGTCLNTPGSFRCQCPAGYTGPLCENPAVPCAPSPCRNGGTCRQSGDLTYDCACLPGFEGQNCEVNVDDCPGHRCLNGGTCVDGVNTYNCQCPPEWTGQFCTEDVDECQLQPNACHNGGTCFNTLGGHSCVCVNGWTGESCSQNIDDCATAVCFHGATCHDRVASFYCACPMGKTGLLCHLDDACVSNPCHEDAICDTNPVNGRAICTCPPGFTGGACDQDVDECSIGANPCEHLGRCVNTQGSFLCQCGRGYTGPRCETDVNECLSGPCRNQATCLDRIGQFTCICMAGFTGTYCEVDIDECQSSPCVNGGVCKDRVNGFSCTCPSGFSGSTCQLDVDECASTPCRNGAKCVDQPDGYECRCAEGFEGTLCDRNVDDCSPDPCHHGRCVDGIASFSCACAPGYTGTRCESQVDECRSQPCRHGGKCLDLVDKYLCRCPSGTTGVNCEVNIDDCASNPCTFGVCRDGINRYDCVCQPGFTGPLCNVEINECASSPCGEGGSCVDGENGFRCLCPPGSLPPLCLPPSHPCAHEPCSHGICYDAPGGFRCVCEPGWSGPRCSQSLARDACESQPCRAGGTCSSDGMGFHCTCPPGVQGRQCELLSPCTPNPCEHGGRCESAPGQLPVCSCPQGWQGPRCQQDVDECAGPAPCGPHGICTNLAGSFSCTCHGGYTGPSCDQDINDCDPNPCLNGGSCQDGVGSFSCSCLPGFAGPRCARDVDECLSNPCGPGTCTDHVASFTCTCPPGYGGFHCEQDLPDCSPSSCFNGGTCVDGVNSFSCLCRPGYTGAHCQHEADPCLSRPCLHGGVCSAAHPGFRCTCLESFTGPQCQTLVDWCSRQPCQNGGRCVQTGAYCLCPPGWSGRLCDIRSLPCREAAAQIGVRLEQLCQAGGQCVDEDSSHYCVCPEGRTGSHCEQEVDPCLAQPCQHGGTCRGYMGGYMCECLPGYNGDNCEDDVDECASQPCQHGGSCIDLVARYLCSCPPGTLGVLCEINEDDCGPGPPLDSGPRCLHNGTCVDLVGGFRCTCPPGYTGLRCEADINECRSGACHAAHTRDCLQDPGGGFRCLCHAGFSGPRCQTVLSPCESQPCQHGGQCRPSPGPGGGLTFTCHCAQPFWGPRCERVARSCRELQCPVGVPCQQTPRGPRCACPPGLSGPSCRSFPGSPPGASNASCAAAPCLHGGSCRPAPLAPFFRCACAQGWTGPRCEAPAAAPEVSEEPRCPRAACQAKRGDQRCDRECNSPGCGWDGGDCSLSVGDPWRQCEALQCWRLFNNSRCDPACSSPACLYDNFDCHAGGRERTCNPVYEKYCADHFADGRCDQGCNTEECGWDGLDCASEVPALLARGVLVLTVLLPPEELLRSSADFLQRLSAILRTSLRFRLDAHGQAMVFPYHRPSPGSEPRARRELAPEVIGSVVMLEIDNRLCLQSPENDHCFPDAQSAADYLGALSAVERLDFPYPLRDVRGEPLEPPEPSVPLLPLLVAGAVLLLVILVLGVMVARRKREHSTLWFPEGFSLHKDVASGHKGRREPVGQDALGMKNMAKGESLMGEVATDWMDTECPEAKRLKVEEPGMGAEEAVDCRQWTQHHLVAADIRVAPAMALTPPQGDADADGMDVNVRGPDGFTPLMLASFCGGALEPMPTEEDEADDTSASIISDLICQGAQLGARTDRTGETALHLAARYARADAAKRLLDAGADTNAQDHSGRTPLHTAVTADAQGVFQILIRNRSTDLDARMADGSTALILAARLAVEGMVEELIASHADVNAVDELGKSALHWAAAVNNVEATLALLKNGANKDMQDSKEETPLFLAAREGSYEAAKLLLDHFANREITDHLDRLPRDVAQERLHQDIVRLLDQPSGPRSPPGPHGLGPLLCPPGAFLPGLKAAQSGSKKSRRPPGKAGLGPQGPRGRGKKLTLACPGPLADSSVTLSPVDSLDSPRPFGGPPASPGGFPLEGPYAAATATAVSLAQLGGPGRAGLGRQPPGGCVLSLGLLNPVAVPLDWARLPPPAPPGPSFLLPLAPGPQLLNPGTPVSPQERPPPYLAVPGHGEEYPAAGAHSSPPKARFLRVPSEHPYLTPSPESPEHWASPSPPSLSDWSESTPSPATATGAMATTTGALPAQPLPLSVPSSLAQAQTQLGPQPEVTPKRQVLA", "test": "small molecules binding NOTCH3 protein – biochemical, 635/667 nm fluorescence, primary screen (AID 1096)", "settings": "small-molecule microarray, 635 nm fluorescence, higher = more signal"}, "[10]": {"test": "probe aEGFR binding to arrayed compounds – biochemical, biotinylated probe, 635/667 nm fluorescence, primary screen (AID 1097);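 further: probe is a biotinylated anti-EGFR antibody binding compounds printed on slides; score combines fluorescence near 667 nm and signal to noise of each spot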", "settings": "small-molecule microarray, higher = more signal"}}, "note": "Active and inactive are the calls of the source."}
{"compound": "COc1ccc([Si](C)(C)[C@@H]2[C@@H](CC(=O)N3CCC[C@H]3CO)O[C@]3(C(=O)N(c4ccccc4)c4ccccc43)[C@H]2C)cc1", "values": [{"measurement": "composite z-score", "setting": "[1]", "value": 1.54}, {"measurement": "z-score", "setting": "[2]", "value": "-1.57 (inactive)"}, {"measurement": "z-score", "setting": "[3]", "value": "-0.589 (inactive)"}, {"measurement": "z-score", "setting": "[4]", "value": "-1.79 (inactive)"}, {"measurement": "composite z-score", "setting": "[5]", "value": 2.37}, {"measurement": "z-score", "setting": "[6]", "value": "2.79 (inactive)"}, {"measurement": "composite z-score", "setting": "[7]", "value": -0.256}, {"measurement": "composite z-score", "setting": "[8]", "value": 0.999}, {"measurement": "composite z-score", "setting": "[9]", "value": 1.03}, {"measurement": "composite z-score", "setting": "[10]", "value": 0.0436}]}
{"compound": "C=CCNC(=O)[C@@H]1[C@H]2C(=O)O[C@H](c3ccccc3)[C@H](c3ccccc3)N2[C@H](c2ccc(O)cc2)[C@@]12C(=O)N(C(=O)OCCOC)c1ccc(C#CCNC(N)=O)cc12", "values": [{"measurement": "composite z-score", "setting": "[1]", "value": 1.03}, {"measurement": "z-score", "setting": "[2]", "value": "-1.76 (inactive)"}, {"measurement": "z-score", "setting": "[3]", "value": "0.18 (inactive)"}, {"measurement": "z-score", "setting": "[4]", "value": "0.462 (inactive)"}, {"measurement": "composite z-score", "setting": "[5]", "value": 2.29}, {"measurement": "z-score", "setting": "[6]", "value": "-0.213 (inactive)"}, {"measurement": "composite z-score", "setting": "[7]", "value": 0.261}, {"measurement": "composite z-score", "setting": "[8]", "value": 1.12}, {"measurement": "composite z-score", "setting": "[9]", "value": 1.1}, {"measurement": "composite z-score", "setting": "[10]", "value": -0.0549}]}
{"compound": "COCCOC(=O)N1C(=O)[C@@]2(c3ccccc31)[C@H](c1ccc(O)cc1)N1[C@H](c3ccccc3)[C@H](c3ccccc3)OC(=O)[C@H]1[C@@H]2C(=O)Nc1nc2ccccc2s1", "values": [{"measurement": "composite z-score", "setting": "[1]", "value": 1.31}, {"measurement": "z-score", "setting": "[2]", "value": "1.35 (inactive)"}, {"measurement": "z-score", "setting": "[3]", "value": "0.396 (inactive)"}, {"measurement": "z-score", "setting": "[4]", "value": "1.75 (inactive)"}, {"measurement": "composite z-score", "setting": "[5]", "value": 1.94}, {"measurement": "z-score", "setting": "[6]", "value": "1.31 (inactive)"}, {"measurement": "composite z-score", "setting": "[7]", "value": 0.201}, {"measurement": "composite z-score", "setting": "[8]", "value": 0.734}, {"measurement": "composite z-score", "setting": "[9]", "value": 1.09}, {"measurement": "composite z-score", "setting": "[10]", "value": 0.0432}]}
{"compound": "COCCCNC(=O)[C@@]1(C)c2ccccc2C(=O)N(C(C)C)[C@H]1c1ccc(CO)cc1", "values": [{"measurement": "composite z-score", "setting": "[1]", "value": 1.53}, {"measurement": "z-score", "setting": "[2]", "value": "0.564 (inactive)"}, {"measurement": "z-score", "setting": "[3]", "value": "-0.162 (inactive)"}, {"measurement": "z-score", "setting": "[4]", "value": "0.642 (inactive)"}, {"measurement": "composite z-score", "setting": "[5]", "value": 1.6}, {"measurement": "z-score", "setting": "[6]", "value": "-0.636 (inactive)"}, {"measurement": "composite z-score", "setting": "[7]", "value": -0.136}, {"measurement": "composite z-score", "setting": "[8]", "value": 0.571}, {"measurement": "composite z-score", "setting": "[9]", "value": 0.473}, {"measurement": "composite z-score", "setting": "[10]", "value": 0.0004}]}
{"compound": "CCCC[C@@H]1C[C@H]1[C@@H](NC(=O)c1ccco1)c1ccc(-c2ccccc2)cc1", "values": [{"measurement": "composite z-score", "setting": "[1]", "value": 1.11}, {"measurement": "z-score", "setting": "[2]", "value": "0.186 (inactive)"}, {"measurement": "z-score", "setting": "[3]", "value": "0.316 (inactive)"}, {"measurement": "z-score", "setting": "[4]", "value": "0.569 (inactive)"}, {"measurement": "composite z-score", "setting": "[5]", "value": -0.397}, {"measurement": "z-score", "setting": "[6]", "value": "-1.45 (inactive)"}, {"measurement": "composite z-score", "setting": "[7]", "value": 0.0682}, {"measurement": "composite z-score", "setting": "[8]", "value": 0.61}, {"measurement": "composite z-score", "setting": "[9]", "value": 0.234}, {"measurement": "composite z-score", "setting": "[10]", "value": 0.0258}]}
{"compound": "Cc1ccc(S[C@]2(C(=O)NC3CC3)CC(=O)N(Cc3ccccc3)[C@@H]2c2ccc(CO)cc2I)cc1", "values": [{"measurement": "composite z-score", "setting": "[1]", "value": 1.23}, {"measurement": "z-score", "setting": "[2]", "value": "0.0136 (inactive)"}, {"measurement": "z-score", "setting": "[3]", "value": "-3.59 (inactive)"}, {"measurement": "z-score", "setting": "[4]", "value": "0.0377 (inactive)"}, {"measurement": "composite z-score", "setting": "[5]", "value": 2.35}, {"measurement": "z-score", "setting": "[6]", "value": "0.45 (inactive)"}, {"measurement": "composite z-score", "setting": "[7]", "value": -0.012}, {"measurement": "composite z-score", "setting": "[8]", "value": -0.809}, {"measurement": "composite z-score", "setting": "[9]", "value": -0.738}, {"measurement": "composite z-score", "setting": "[10]", "value": -0.286}]}
{"compound": "CCC[C@@H]1C[C@@]1(CCC)[C@@H](NC(=O)c1ccccc1)c1cccc(Cl)c1", "values": [{"measurement": "composite z-score", "setting": "[1]", "value": 0.596}, {"measurement": "z-score", "setting": "[2]", "value": "1.47 (inactive)"}, {"measurement": "z-score", "setting": "[3]", "value": "1.52 (inactive)"}, {"measurement": "z-score", "setting": "[4]", "value": "2.12 (inactive)"}, {"measurement": "composite z-score", "setting": "[5]", "value": 3.23}, {"measurement": "z-score", "setting": "[6]", "value": "-0.452 (inactive)"}, {"measurement": "composite z-score", "setting": "[7]", "value": 0.497}, {"measurement": "composite z-score", "setting": "[8]", "value": 0.149}, {"measurement": "composite z-score", "setting": "[9]", "value": 1.15}, {"measurement": "composite z-score", "setting": "[10]", "value": 0.913}]}
